Measurements: the supplement of paper PMC6522484
± gives the standard deviation of the averaged measurements.

Key:
[1] = test system: DLD1; assay: cell viability (CellTiter-Glo) relative to plate median (fraction of plate median); higher = more viable cells; conditions: 5 µM; treatment time 24 h; reporter: 7TFP
How it was run: (§1)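 Values are well luminescence normalised to the plate median, from either a firefly luciferase or a CellTiterGlo readout on parallel plates. The cells, colorectal cancer lines stably transduced with lentiviral 7TFP or TCF4/Wnt firefly luciferase reporters, were treated with library compounds at a final 5 µM for 24 h. The mean of two independent replicates is listed.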

[2] = test system: HCT116; assay: as above; conditions: 5 µM; treatment time 24 h; reporter: TCF4/Wnt
How it was run: as §1

[3] = test system: SW480; assay: as above; conditions: 5 µM; treatment time 24 h; reporter: 7TFP
How it was run: as §1

[4] = test system: DLD1; assay: TCF/Wnt firefly luciferase reporter signal relative to plate median (fraction of plate median); higher = higher Wnt reporter signal; conditions: 5 µM; treatment time 24 h; reporter: 7TFP
How it was run: as §1

[5] = test system: SW480; assay: as above; conditions: 5 µM; treatment time 24 h; reporter: 7TFP
How it was run: as §1

SMILES | cell viability [1] | cell viability [2] | cell viability [3] | TCF/Wnt firefly luciferase reporter signal [4] | TCF/Wnt firefly luciferase reporter signal [5]
CCC(=O)O[C@H]1CC[C@H]2[C@@H]3CCC4=CC(=O)CC[C@]4(C)[C@H]3CC[C@]12C | 1.02 ± 0.045 | 0.894 ± 0.06 | 1 ± 0.012 | 0.994 ± 0.17 | 0.99 ± 0.013
CC(=O)O[C@H]1C[C@H](O[C@H]2[C@@H](O)C[C@H](O[C@H]3[C@@H](O)C[C@H](O[C@H]4CC[C@@]5(C)[C@H](CC[C@@H]6[C@@H]5C[C@@H](O)[C@]5(C)[C@@H](C7=CC(=O)OC7)CC[C@]65O)C4)O[C@@H]3C)O[C@@H]2C)O[C@H](C)[C@H]1O[C@@H]1O[C@H](CO)[C@@H](O)[C@H](O)[C@H]1O | 0.65 ± 0.044 | 0.636 ± 0.0042 | 0.851 ± 0.078 | 0.264 ± 0.13 | 0.584 ± 0.057
O=C(NC(=O)c1c(F)cccc1F)Nc1cc(Cl)c(OC(F)(F)C(F)C(F)(F)F)cc1Cl (stereo not given) | 0.985 ± 0.05 | 0.984 ± 0.066 | 0.987 ± 0.013 | 0.907 ± 0.028 | 1.03
CC[C@@]1(O)C[C@H](O[C@H]2C[C@H](N(C)C)[C@H](O)[C@H](C)O2)c2c(cc3c(c2O)C(=O)c2c(O)ccc(O)c2C3=O)[C@H]1C(=O)OC | 0.893 ± 0.075 | 0.548 ± 0.029 | 1.05 ± 0.042 | 0.569 ± 0.068 | 0.711 ± 0.016
COC1C(O)C(O[C@H]2CC[C@]3(C=O)C4C(CC[C@]3(O)C2)[C@@]2(O)CC[C@H](C3=CC(=O)OC3)[C@@]2(C)C[C@H]4OC(C)=O)OC(C)C1OC(C)=O (stereo not given in full) | 0.929 ± 0.11 | 1.03 ± 0.083 | 0.941 ± 0.044 | 0.828 ± 0.042 | 0.83 ± 0.069
C/C=C/c1ccc2c(c1)OCO2 | 0.951 ± 0.13 | 0.998 ± 0.059 | 0.986 ± 0.049 | 1.04 ± 0.17 | 1.05 ± 0.1
CNC(=O)Oc1ccccc1OC(C)C | 0.98 ± 0.0071 | 0.983 ± 0.0042 | 0.986 ± 0.014 | 0.913 ± 0.19 | 1.01 ± 0.016
C[C@@H]1O[C@@H](O[C@H]2C[C@@H](O)[C@]3(CO)[C@H]4[C@H](O)C[C@]5(C)[C@@H](C6=CC(=O)OC6)CC[C@]5(O)[C@@H]4CC[C@]3(O)C2)[C@H](O)[C@H](O)[C@H]1O | 0.99 ± 0.085 | 0.401 ± 0.29 | 1.02 ± 0.14 | 0.128 ± 0.13 | 0.146 ± 0.12
CC(=O)O[C@H]1C[C@@H]2CC[C@@H]3[C@H](CC[C@@]4(C)[C@H]3C[C@H]([N+]3(C)CCCCC3)[C@@H]4OC(C)=O)[C@@]2(C)C[C@@H]1[N+]1(C)CCCCC1 | 0.9865 ± 0.0064 | 1.03 ± 0.062 | 0.963 ± 0.011 | 1.01 ± 0.093 | 0.9685 ± 0.0078
COC(=O)[C@]1(C)CC[C@]2(C)CC[C@]3(C)C4=CCc5c(cc(O)c(O)c5C)[C@]4(C)CC[C@@]3(C)[C@@H]2C1 | 0.9465 ± 0.0078 | 1.045 ± 0.0071 | 1.005 ± 0.0071 | 1.03 ± 0.054 | 1.11 ± 0.014
COc1ccc(O)c2c(=O)c3c(OC)cc4c(c3oc12)C1C=COC1O4 (stereo not given) | 1.06 ± 0.057 | 1.03 ± 0.057 | 1.02 ± 0.028 | 1.01 ± 0.11 | 0.999 ± 0.044
NCC(=O)c1ccccc1 | 0.981 ± 0.11 | 0.999 ± 0.059 | 0.983 ± 0.018 | 0.851 ± 0.14 | 0.917 ± 0.2
CC1C[C@H]2CC(=O)[C@H]3CCCN4CCC[C@H]2[C@]34C1.[O-][Cl+3]([O-])([O-])O (stereo not given in full) | 0.97 ± 0.011 | 1.01 ± 0.031 | 0.933 ± 0.0042 | 1.1 ± 0.099 | 1.1 ± 0.16
COc1cc(OC)c2c(c1)O[C@H](c1ccc(OC)c(OC)c1)[C@@H](O)C2 | 0.924 ± 0.071 | 0.955 ± 0.047 | 0.973 ± 0.096 | 0.952 ± 0.023 | 1.01 ± 0.014
CC(=O)Nc1cc([As](=O)(O)O)ccc1O | 1.04 ± 0.064 | 0.994 ± 0.023 | 1.02 | 1.13 ± 0.085 | 0.973 ± 0.038
CC(=O)Oc1ccc(/C=C/c2cc(OC(C)=O)cc(OC(C)=O)c2)cc1 | 1.05 ± 0.042 | 1.02 ± 0.014 | 1.09 ± 0.021 | 1.14 ± 0.26 | 1.17 ± 0.078
CC[C@@H](CO)NC(=O)[C@@H]1C=C2c3cccc4[nH]cc(c34)C[C@H]2N(C)C1 | 0.968 ± 0.045 | 1.02 ± 0.028 | 0.957 ± 0.054 | 1.04 ± 0.028 | 1.075 ± 0.0071
COc1cccc2c1cc([N+](=O)[O-])c1c(C(=O)O)cc3c(c12)OCO3 | 0.983 ± 0.052 | 1.06 ± 0.098 | 1.01 ± 0.018 | 1.28 ± 0.12 | 1.1 ± 0.13

SMILES | cell viability [1] | cell viability [2] | cell viability [3] | TCF/Wnt firefly luciferase reporter signal [4] | TCF/Wnt firefly luciferase reporter signal [5]
CC(=O)O[C@H]1CC[C@@]2(C)C(=CC[C@@H]3[C@@H]2CC[C@]2(C)C(=O)CC[C@@H]32)C1 | 1.02 ± 0.075 | 1.03 ± 0.083 | 0.983 ± 0.025 | 0.944 ± 0.028 | 1.08 ± 0.092
O=C1C=CC(=O)c2ccccc21 | 0.9965 ± 0.005 | 1.05 ± 0.042 | 0.989 ± 0.12 | 1.13 ± 0.057 | 0.963 ± 0.047
[N-]=[N+]=CC(=O)OC[C@H](N)C(=O)O | 0.717 ± 0.18 | 0.887 ± 0.092 | 1.07 ± 0.028 | 0.977 ± 0.047 | 0.989 ± 0.044
C[C@@H](CO)NC(=O)[C@@H]1C=C2c3cccc4[nH]cc(c34)C[C@H]2N(C)C1 | 0.983 ± 0.067 | 1.01 ± 0.061 | 0.939 ± 0.052 | 1.09 ± 0.099 | 0.98 ± 0.026
COc1ccc2c(c1)[C@]13CCCC[C@@H]1[C@H](C2)N(C)CC3 | 1 ± 0.053 | 0.992 ± 0.096 | 1.02 ± 0.035 | 1.03 ± 0.14 | 1 ± 0.023
NCCc1cc(O)c(O)cc1O | 1.04 ± 0.065 | 1.03 ± 0.028 | 0.983 ± 0.025 | 1.13 ± 0.16 | 1.24 ± 0.021
CCC1(C2=NCCN2)Cc2ccccc2O1 (stereo not given) | 0.9965 ± 0.005 | 1.04 ± 0.021 | 1.02 ± 0.09 | 1.015 ± 0.0071 | 1.04 ± 0.035
CC(=O)O[C@H]1C[C@@H](OC(C)=O)C(C)(C)C2C[C@@H](OC(C)=O)[C@]3(C)C(CC[C@@]4(C)[C@H](c5ccoc5)C(=O)[C@H]5O[C@]543)[C@]21C (stereo not given in full) | 0.99 ± 0.014 | 1.06 ± 0.19 | 1.02 ± 0.035 | 1.2 ± 0.057 | 1.09 ± 0.078
CC1=CCCC2C1(C)CCC(C)C2(C)CC/C(C)=C/Cn1c[n+](C)c2c(N)ncnc21 (stereo not given) [AGELASINE (stereochemistry of diterpene unknown)] | 1.02 ± 0.14 | 1.06 ± 0.071 | 0.94 ± 0.015 | 1.18 ± 0.092 | 1.07 ± 0.078
CN[C@@H]1[C@@H](O)[C@@H](O[C@@H]2[C@@H](O)[C@H](O[C@H]3O[C@H](CN)CC[C@H]3N)[C@@H](N)C[C@H]2N)OC[C@]1(C)O.CN[C@@H]1[C@@H](O)[C@@H](O[C@@H]2[C@@H](O)[C@H](O[C@H]3O[C@H]([C@@H](C)N)CC[C@H]3N)[C@@H](N)C[C@H]2N)OC[C@]1(C)O.CN[C@@H]1[C@@H](O)[C@@H](O[C@@H]2[C@@H](O)[C@H](O[C@H]3O[C@H]([C@@H](C)NC)CC[C@H]3N)[C@@H](N)C[C@H]2N)OC[C@]1(C)O | 1.06 ± 0.17 | 0.997 ± 0.089 | 1.03 ± 0.063 | 1.03 ± 0.028 | 1.04 ± 0.069
C=CCC1(C(C)CCC)C(=O)NC(=S)NC1=O (stereo not given) | 1.03 ± 0.076 | 1.18 ± 0.23 | 0.951 ± 0.0028 | 1.02 ± 0.035 | 0.794 ± 0.011
CN[C@@H](C)[C@@H](O)c1ccccc1 | 0.9265 ± 0.0021 | 1.02 ± 0.035 | 0.978 ± 0.06 | 0.993 ± 0.067 | 1.03 ± 0.064
CCC[C@H]1CCCCN1 | 1.01 ± 0.021 | 0.936 ± 0.046 | 0.983 ± 0.039 | 1.04 | 1.05 ± 0.087
S=C=NCc1ccccc1 | 0.961 ± 0.053 | 0.928 ± 0.039 | 0.959 ± 0.012 | 0.748 ± 0.17 | 0.822 ± 0.071
CC1(C)C2CC(=O)[C@]3(C)C(CC[C@@]4(C)[C@H](c5ccoc5)OC(=O)[C@H]5O[C@]543)[C@@]2(C)C(=O)C[C@H]1O (stereo not given in full) | 1.015 ± 0.0071 | 0.988 ± 0.018 | 1.01 ± 0.071 | 0.918 ± 0.037 | 0.965 ± 0.079
NCC(CC(=O)O)c1ccc(Cl)cc1 (stereo not given) | 0.998 ± 0.088 | 0.9975 ± 0.0035 | 1.03 ± 0.028 | 0.897 ± 0.1 | 1.02 ± 0.12
Cc1ncc(CNC(=O)N(CCCl)N=O)c(N)n1 | 1.02 ± 0.021 | 0.98 ± 0.0071 | 1.025 ± 0.0071 | 1.01 ± 0.03 | 0.987 ± 0.019
Cc1cccc(C)c1NC1=NCCCS1 | 1.04 ± 0.073 | 1.01 ± 0.036 | 0.992 ± 0.012 | 1.07 ± 0.05 | 1.02 ± 0.083
